Data: PubChem BioAssay
The source made the active and inactive calls.

Columns and labels:
[1] = molecular target: Albumin (Bos taurus) (UniProt P02769); experiment: bovine serum albumin binders on microarray, profiling panel, artefact control for SMM control protein annotation, biochemical, small-molecule microarray, Alexa647 label, 635/667 nm fluorescence (AID 1118); settings: BSA-A647 binding, fluorescence 635 nm, higher = more signal;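 note: score merges 667 nm emission intensity and signal-to-noise per printed compound spot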
[2] = small-molecule microarray binders of probe aXIP, primary screen, biochemical, NeuroSMM set, 635/667 nm fluorescence (AID 1119); settings: higher = more signal, called active from +8 up or from −8 down;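 note: probe is the protein aXip251-270 applied at 1 µg/mL to compound-printed slides; binding of probe to printed compounds measured as 667 nm fluorescence plus signal to noise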
[3] = small-molecule binders of probe aNOTCH3, primary screen, biochemical, small-molecule microarray, 635/667 nm fluorescence (AID 1120); settings: higher = more signal;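 note: probe is a biotin-tagged antibody raised against NOTCH3 rather than NOTCH3 protein; score merges spot fluorescence near 667 nm with spot signal to noise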
[4] = small-molecule binders of probe aNOTCH2, primary screen, biochemical, small-molecule microarray, 635/667 nm fluorescence (AID 1121); settings: higher = more signal;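 note: score merges feature fluorescence read at 667 nm with its signal to noise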
[5] = molecular target: Carbonic anhydrase 2 (Homo sapiens) (UniProt P00918); experiment: CAII small-molecule binders, profiling panel, biochemical, small-molecule microarray, Alexa647-labelled CAII (AID 1122); settings: CAII-A647 binding fluorescence, higher = more signal
[6] = COS7 lysate on small-molecule microarray, probe aHis, 635 nm (AID 1123); settings: COS7 cell lysate, fluorescence, higher = more signal;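 note: z-score combines 667nm fluorescence intensity with signal-to-noise per printed compound spot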
[7] = compound binding in COS7 lysate, probe aLAP1, primary screen, cell lysate, small-molecule microarray (AID 1124); settings: probe aLAP1, fluorescence, higher = more signal;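 note: lysate comes from COS7 cells expressing LAP1 and is applied at 0.3 µg/mL; score merges spot fluorescence near 667 nm with signal-to-noise over triplicate slides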
[8] = test system: Sam68 (KHDRBS1); experiment: Sam68 small-molecule binders, primary screen, biochemical, small-molecule microarray, 635 nm fluorescence (AID 1125); settings: small-molecule microarray binding, higher = more signal;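 note: score merges 667 nm channel intensity with signal to noise over triplicate slides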
[9] = test system: Chordin-like protein 2 (CHRDL2); experiment: CHRDL2 small-molecule binders, primary screen, biochemical, small-molecule microarray, 635 nm fluorescence (AID 1126); settings: small-molecule microarray binding, fluorescence 635 nm; higher = more signal;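 note: printed compound slides probed with Chrdl2 protein at 4 µg/mL for 1 h at 4 C; score merges 667 nm emission intensity with signal to noise over three replicate slides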
[10] = molecular target: Concanavalin-A (Canavalia ensiformis) (UniProt P02866); experiment: ConA small-molecule binders, primary screen, artefact control for SMM control protein annotation, biochemical, small-molecule microarray, Alexa647 label, 635 nm (AID 1127); settings: ConA-A647 binding fluorescence, higher = more signal;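 note: z combines 667 nm emission intensity with signal-to-noise across three replicate slides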
[11] = anti-His antibody binders, primary screen, artefact control for SMM control protein annotation, biochemical, small-molecule microarray, 635 nm fluorescence (AID 1128); settings: anti-His Alexa647 antibody binding, higher = more signal;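 note: score merges feature fluorescence with signal-to-noise for each printed compound spot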
[12] = test system: Human papillomavirus type 1a E7 protein (residues 1-88); experiment: HPV1a E7 small-molecule binders, primary screen, biochemical, small-molecule microarray, residues 1-88, 635 nm (AID 1129); settings: small-molecule microarray binding, fluorescence 635 nm; higher = more signal
[13] = molecular target: Focal adhesion kinase 1 (Homo sapiens) (UniProt Q05397); experiment: small-molecule microarray binders of FAK, primary screen, biochemical, 635/667 nm fluorescence, BSA, DTT (AID 1130); settings: PTK2 binding, 635 nm fluorescence, higher = more signal;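 note: composite of spot emission at 667 nm and signal to noise over triplicate slides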
[14] = test system: Fibrinogen (Alexa647-labelled); experiment: fibrinogen binders on compound microarrays, profiling panel, artefact control for SMM control-protein annotation, biochemical, small-molecule microarray, 635/667 nm fluorescence (AID 1131); settings: fibrinogen-A647 binding fluorescence, higher = more signal;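 note: z-score merges 667 nm fluorescence with per-spot signal-to-noise over triplicate slides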
[15] = molecular target: Follistatin (Homo sapiens) (UniProt P19883); experiment: follistatin binders on small-molecule microarrays, primary screen, biochemical, small-molecule microarray, 635/667 nm fluorescence (AID 1132); settings: FST binding, 635 nm fluorescence, higher = more signal
[16] = molecular target: Fibroblast growth factor 2 (Homo sapiens) (UniProt P09038); experiment: FGF2 binders on small-molecule microarrays, primary screen, biochemical, small-molecule microarray, 635/667 nm fluorescence (AID 1133); settings: small-molecule microarray binding, FGF2, fluorescence 635/667; higher = more signal
[17] = mitochondrial membrane potential change in A549 cells, profiling panel, cell-based, JC-1 fluorescence, basal, 24 h, 100 nL (AID 1138); settings: higher = more signal;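 note: A549 lung adenocarcinoma cells under basal conditions with no added stimulus; test concentration not given here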
[18] = test system: Lefty1; experiment: Lefty1 binders on small-molecule microarrays, primary screen, biochemical, small-molecule microarray, 635/667 nm fluorescence (AID 1139); settings: small-molecule microarray binding, fluorescence 635/667; higher = more signal
[19] = test system: wheat germ agglutinin (Triticum aestivum), Alexa647-labelled; experiment: wheat germ agglutinin binders on compound microarrays, profiling panel, artefact control for SMM control-protein annotation, biochemical, small-molecule microarray, 635/667 nm fluorescence (AID 1140); settings: WGA-A647 binding, 635 nm fluorescence, higher = more signal;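 note: score merges 667 nm feature emission with signal to noise over triplicate slides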
[20] = molecular target: Luciferin 4-monooxygenase (Photinus pyralis) (UniProt P08659); experiment: firefly luciferase enzyme inhibitors, primary screen, biochemical, luminescence, purified enzyme, 2006 set (AID 1141); settings: SteadyGlo luminescence, 30 min, higher = more signal, called active from +8 up or from −8 down;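 note: cell-free assay with purified firefly luciferase at 100 ng per well in PBS; test concentration not given here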
Luciferin 4-monooxygenase (Photinus pyralis), sequence (P08659 whole entry, looked up): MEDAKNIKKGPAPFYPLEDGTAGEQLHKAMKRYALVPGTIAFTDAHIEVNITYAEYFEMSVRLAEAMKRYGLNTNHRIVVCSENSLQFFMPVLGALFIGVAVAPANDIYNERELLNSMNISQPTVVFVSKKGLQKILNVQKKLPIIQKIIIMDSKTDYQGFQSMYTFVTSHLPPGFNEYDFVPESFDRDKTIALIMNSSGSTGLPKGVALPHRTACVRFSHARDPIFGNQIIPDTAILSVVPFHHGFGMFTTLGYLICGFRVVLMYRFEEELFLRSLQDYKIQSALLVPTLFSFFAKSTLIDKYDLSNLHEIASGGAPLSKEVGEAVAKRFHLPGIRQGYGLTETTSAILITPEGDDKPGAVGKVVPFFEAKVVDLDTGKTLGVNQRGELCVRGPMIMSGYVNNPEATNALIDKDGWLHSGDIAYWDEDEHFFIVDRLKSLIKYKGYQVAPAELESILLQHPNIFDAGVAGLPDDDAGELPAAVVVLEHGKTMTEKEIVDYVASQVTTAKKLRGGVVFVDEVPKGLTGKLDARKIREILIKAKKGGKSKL

Concanavalin-A (Canavalia ensiformis), sequence (P02866 whole entry, looked up): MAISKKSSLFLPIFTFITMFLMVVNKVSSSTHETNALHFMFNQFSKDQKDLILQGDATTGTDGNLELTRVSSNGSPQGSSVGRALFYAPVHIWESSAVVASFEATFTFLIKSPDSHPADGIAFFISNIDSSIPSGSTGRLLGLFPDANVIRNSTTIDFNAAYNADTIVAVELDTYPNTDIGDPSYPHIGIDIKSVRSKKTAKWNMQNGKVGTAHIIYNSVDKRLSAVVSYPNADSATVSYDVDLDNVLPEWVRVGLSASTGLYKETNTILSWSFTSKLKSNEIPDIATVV
Follistatin (Homo sapiens), sequence (P19883 whole entry, looked up): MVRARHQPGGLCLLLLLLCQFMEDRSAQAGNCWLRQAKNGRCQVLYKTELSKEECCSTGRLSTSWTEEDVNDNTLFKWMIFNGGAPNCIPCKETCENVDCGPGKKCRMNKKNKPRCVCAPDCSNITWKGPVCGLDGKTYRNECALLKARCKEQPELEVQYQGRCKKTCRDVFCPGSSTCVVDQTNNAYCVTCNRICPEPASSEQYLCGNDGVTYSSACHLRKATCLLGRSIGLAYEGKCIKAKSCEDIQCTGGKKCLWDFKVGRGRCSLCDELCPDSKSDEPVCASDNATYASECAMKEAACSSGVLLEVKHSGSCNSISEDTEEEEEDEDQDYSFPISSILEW
Albumin (Bos taurus), sequence (P02769 whole entry, looked up): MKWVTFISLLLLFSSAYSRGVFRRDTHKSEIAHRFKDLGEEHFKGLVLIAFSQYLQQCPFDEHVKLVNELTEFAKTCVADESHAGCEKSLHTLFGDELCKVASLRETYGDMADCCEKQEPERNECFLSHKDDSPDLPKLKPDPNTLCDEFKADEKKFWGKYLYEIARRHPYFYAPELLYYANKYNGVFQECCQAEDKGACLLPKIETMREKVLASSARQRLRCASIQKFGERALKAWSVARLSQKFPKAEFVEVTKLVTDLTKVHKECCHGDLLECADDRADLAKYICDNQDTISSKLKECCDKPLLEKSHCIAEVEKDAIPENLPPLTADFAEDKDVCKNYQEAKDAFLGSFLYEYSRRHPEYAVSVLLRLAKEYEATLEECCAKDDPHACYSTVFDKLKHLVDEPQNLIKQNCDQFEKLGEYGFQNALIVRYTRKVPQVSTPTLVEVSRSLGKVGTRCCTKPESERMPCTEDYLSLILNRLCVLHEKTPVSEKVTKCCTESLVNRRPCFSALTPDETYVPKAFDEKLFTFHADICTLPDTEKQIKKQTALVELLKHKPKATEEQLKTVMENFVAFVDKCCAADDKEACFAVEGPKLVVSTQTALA
Fibroblast growth factor 2 (Homo sapiens), sequence (P09038 whole entry, looked up): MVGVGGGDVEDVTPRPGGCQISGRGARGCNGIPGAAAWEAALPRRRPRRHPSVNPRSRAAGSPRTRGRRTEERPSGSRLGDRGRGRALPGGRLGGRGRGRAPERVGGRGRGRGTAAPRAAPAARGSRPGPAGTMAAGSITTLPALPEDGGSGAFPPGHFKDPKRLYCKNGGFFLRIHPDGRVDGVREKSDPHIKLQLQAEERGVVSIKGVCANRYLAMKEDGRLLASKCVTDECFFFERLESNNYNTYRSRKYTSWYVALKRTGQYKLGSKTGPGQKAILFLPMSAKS
Focal adhesion kinase 1 (Homo sapiens), sequence (Q05397 whole entry, looked up): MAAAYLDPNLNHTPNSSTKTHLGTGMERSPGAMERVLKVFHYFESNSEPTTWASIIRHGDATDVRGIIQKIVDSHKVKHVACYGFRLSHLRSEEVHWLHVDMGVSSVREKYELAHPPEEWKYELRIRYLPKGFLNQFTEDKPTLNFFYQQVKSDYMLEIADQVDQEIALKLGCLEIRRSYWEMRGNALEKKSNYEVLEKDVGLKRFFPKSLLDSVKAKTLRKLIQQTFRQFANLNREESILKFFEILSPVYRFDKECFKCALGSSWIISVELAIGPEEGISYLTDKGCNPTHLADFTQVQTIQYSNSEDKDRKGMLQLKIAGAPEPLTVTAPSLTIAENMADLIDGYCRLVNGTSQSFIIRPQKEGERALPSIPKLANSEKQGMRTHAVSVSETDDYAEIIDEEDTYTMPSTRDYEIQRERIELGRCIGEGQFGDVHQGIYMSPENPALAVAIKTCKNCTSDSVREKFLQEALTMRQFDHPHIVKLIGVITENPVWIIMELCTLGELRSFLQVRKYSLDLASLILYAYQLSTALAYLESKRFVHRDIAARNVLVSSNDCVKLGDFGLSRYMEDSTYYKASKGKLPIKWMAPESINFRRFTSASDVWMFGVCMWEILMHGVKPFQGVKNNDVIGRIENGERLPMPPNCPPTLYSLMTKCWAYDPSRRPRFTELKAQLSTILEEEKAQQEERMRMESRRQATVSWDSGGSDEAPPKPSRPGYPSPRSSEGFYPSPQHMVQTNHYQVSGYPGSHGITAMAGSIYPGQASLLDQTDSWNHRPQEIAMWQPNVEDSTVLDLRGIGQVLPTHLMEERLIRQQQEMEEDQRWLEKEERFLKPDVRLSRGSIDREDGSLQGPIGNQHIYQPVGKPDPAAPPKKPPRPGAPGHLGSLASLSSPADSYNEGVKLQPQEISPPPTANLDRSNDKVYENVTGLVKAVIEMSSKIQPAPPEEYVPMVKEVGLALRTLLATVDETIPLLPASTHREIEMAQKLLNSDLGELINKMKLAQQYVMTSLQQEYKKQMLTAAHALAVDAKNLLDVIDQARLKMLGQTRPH

Row | SMILES | composite z-score [1] | composite Z-score [2] | composite z-score [3] | composite z-score [4] | composite z-score [5] | composite z-score [6] | composite z-score [7] | composite z-score [8] | composite z-score [9] | composite z-score [10] | composite z-score [11] | composite z-score [12] | composite z-score [13] | composite z-score [14] | composite z-score [15] | composite z-score [16] | z-score [17] | composite z-score [18] | composite z-score [19] | z-score [20]
1 | COc1ccc([Si](C)(C)[C@H]2[C@H](CCn3cc([C@H](O)c4ccccc4)nn3)O[C@@]3(C(=O)N(Cc4cccc(N5CCC5=O)c4)c4ccccc43)[C@@H]2C)cc1 | 0.31 | -0.0916 (inactive) | -0.219 | -0.245 | 0.115 | 1.12 | -0.166 | 0.316 | 0.317 | 0.47 | 0.396 | 0.302 | -0.0817 | 0.435 | 1.34 | 1.54 | 2.35 | 0.811 | 0.219 | -0.719 (inactive)
2 | NCCCCCNC(=O)[C@H]1C[C@H]2C(=O)NCC(=O)N2[C@H]1c1cccc(OCCO)c1 | 0.0356 | 0.131 (inactive) | 0.204 | -0.136 | 0.429 | 1.12 | 0.391 | 1.32 | 0.636 | 1.16 | 0.524 | 0.817 | 0.369 | 0.909 | 1.26 | 1.08 | 0.431 | 1.5 | 0.739 | 0.199 (inactive)
3 | [N-]=[N+]=NCc1ccccc1[C@@H]1OC(c2ccc(OCCCO)cc2)=N[C@]1(Cc1ccccc1)C(=O)N1CCCCC1 | 0.763 | -0.623 (inactive) | 0.211 | 0.0215 | 0.471 | 1.52 | -0.0921 | 1.32 | 0.581 | 1.14 | 2.4 | 1.2 | 0.0473 | 0.39 | 1.41 | 1.55 | 2.06 | -0.0101 | 0.903 | -1.22 (inactive)
4 | [N-]=[N+]=Nc1ccccc1C[C@]1(C(=O)NCCN2CCOCC2)N=C(c2ccc(OCCCO)cc2)O[C@H]1c1ccccc1 | 0.323 | 0.619 (inactive) | 0.194 | -0.0849 | 0.597 | 2.7 | 0.203 | 1.3 | 0.497 | 0.702 | 1.34 | 1.27 | 0.903 | 0.952 | 1.29 | 0.877 | 0.273 | -0.246 | 0.309 | -0.683 (inactive)
5 | O=C1O[C@@H](c2ccccc2)[C@@H](c2ccccc2)N2[C@@H](c3ccccc3OCCO)[C@]3(C(=O)Nc4ccc(C#CC5(O)CCCCCC5)cc43)[C@@H](C(=O)Nc3nc4ccccc4s3)[C@H]12 | 0.663 | -0.0544 (inactive) | 0.283 | -0.0904 | 0.453 | 1 | 0.246 | 1.02 | 0.784 | 0.723 | 1.22 | 1.21 | 0.237 | 0.991 | 1.25 | 1.02 | -1.98 | 0.744 | 0.847 | -0.84 (inactive)
6 | CC(C)C(=C=CC[C@@H](O)c1ccccc1OCCO)C[C@@H](O)c1ccccn1 | 0.0682 | -0.776 (inactive) | -0.0847 | -0.111 | 0.738 | 0.287 | -0.0744 | 0.95 | -0.0374 | 0.451 | -0.131 | 0.647 | 1.02 | 0.694 | 0.6 | 0.566 | 1.43 | 0.811 | 0.21 | -0.623 (inactive)
7 | CC(C)CNC(=O)[C@@]1(c2ccc([N+](=O)[O-])cc2)CC(=O)N(CC23CC4CC(CC(C4)C2)C3)[C@@H]1c1ccc(CO)cc1 | 0.152 | 0.0585 (inactive) | 0.157 | 0.014 | 0.523 | 1.42 | 1.15 | 1.04 | 0.201 | 0.73 | 0.943 | 0.662 | 0.24 | -0.0362 | 0.946 | 1.1 | 2.5 | 0.0651 | 0.358 | -1.61 (inactive)
8 | O=C1C2C=CC(C(O)c3ccc(-c4ccccc4)s3)N(n3cnnc3)C2C(=O)N1Cc1ccccc1 (stereo not given) | -0.314 | -0.34 (inactive) | 0.0519 | -0.0467 | 0.465 | 0.942 | 0.253 | 0.145 | -0.42 | 0.615 | 1.46 | -0.283 | 0.0347 | 0.708 | -0.279 | -0.625 | -1.32 | -0.69 | 0.525 | 1.77 (inactive)
